Assay outcomes as filed in PubChem BioAssay.
The list is not random: actives were taken first. Their share in the collection is about 1.1%.
LRH-1 inv ag: suppresses constitutive activity of human LRH-1 | HEK293T StAR-luciferase reporter, LRH-1 transfected, 24 h | O00482 | inhibition, % at 3.6 µM | 360,000 tested, 0.13% active;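 active means inhibition above the mean inhibition of all tested compounds plus 3 SD, cut at about 73% in these data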;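 further: 0% = DMSO wells and 100% = reporter-only cells lacking LRH-1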
Target sequence (O00482 whole entry, looked up): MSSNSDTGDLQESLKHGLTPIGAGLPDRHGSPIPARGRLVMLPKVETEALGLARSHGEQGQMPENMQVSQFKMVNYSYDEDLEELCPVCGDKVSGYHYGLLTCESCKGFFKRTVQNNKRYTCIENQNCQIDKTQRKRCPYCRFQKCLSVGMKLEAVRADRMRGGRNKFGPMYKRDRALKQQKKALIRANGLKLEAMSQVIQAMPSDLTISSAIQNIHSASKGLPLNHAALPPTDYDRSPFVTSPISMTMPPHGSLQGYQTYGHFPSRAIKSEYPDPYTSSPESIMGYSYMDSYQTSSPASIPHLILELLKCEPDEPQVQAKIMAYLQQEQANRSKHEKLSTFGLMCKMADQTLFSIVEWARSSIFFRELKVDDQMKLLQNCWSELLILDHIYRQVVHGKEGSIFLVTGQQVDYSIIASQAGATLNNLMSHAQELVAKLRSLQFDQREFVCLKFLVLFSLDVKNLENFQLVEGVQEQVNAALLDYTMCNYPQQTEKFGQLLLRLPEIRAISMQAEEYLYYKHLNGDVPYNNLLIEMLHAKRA
NCOA2 inhibitor: inhibits human steroid receptor coactivator 2; HEK293 GAL4-SRC2 luciferase reporter, luminescence; inhibition, % at 9 µM; 370,000 tested, 0.17% active; AID 651957;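 active means inhibition above the mean inhibition of all tested compounds plus 3 SD, set per campaign, cut at about 52% in these data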;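 further: 0% = DMSO treated cells and 100% = cells given Gossypol at 36 µM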
SRC3 inh: inhibitors of human steroid receptor coactivator 3 (SRC3); 360,000 tested, 0.17% active; HEK293 GAL4-SRC3 luciferase reporter, luminescence; Q9Y6Q9; inhibition, % at 3.6 µM;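 active means inhibition above a per-campaign cutoff, the mean of all compounds plus 3 SD, cut at about 60% in these data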;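 further: 0% = DMSO-treated cells and 100% = gossypol-treated cells at 36 µM; higher means less SRC3-driven luciferase light from the GAL4 reporter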
COUP-TFII inh: NR2F2 (human) inhibition, primary screen; P24468; HEK293T NGFI-A luciferase reporter, luminescence; inhibition, % at 8.6 µM; 370,000 tested, 0.7% active; AID 686940;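 active means inhibition above a per-plate cutoff, mean inhibition of test wells between control levels plus 3 SD, cut at about 38% in these data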;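 further: cells cotransfected with COUP-TFII expression vector driving the NGFI-A reporter; 0% = median of COUP-TF2 test wells and 100% = reporter-only cells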
SRC1 inh: human NCOA1 inhibition; Q15788; HEK293 GAL4-SRC1 luciferase reporter, luminescence; inhibition, % at 3.6 µM; 360,000 tested, 0.12% active;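 active means inhibition above the campaign mean plus 3 SD, with each screening campaign given its own cutoff, cut at about 60% in these data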;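 further: 0% = DMSO treated cells and 100% = gossypol at 36 µM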
GalR3 antag: blocks the human galanin receptor 3 | O60755 | HEK293 GalR3-CNG cAMP membrane potential fluorescence; galR3 body fused to GalR1 C-terminus | inhibition, % at 3 µM | 360,000 tested, 0.44% active;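 active means inhibition above the screen-wide average plus 3 SD, cut at about 13% in these data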;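 further: forskolin and galanin both at EC90 stimulate the cells; cAMP rise reported by CNG channel membrane potential dye signal; 0% = forskolin plus galanin with DMSO and 100% = forskolin alone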
Gal4-VP16 ctr: VP16 inhibition counter-screen for COUP-TFII. shares compounds with COUP-TFII inh. HEK293 Gal4-VP16 luciferase reporter, luminescence. inhibition, % at 8.5 µM. 2,500 tested, 25% active. AID 687007; in the data active means inhibition above about 13%
COUP-TFII conf: COUP-TFII (NR2F2) inhibition, confirmation assay; shares compounds with COUP-TFII inh; 2,500 tested, 45% active; AID 687008; HEK293 NGFI-A luciferase reporter, luminescence; inhibition, % at 8.5 µM;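 active means mean inhibition over three repeats above a set limit taken from the earlier primary screen, cut at about 38% in these data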;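 further: 100% = cells given the luciferase reporter alone without the COUP-TF2 vector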
Active calls of the source: *.

CCOc1ccc(CCNC(=O)c2cc3sccc3n2CC)cc1OCC was read as LRH-1 inv ag 29, NCOA2 inhibitor 23, SRC3 inh 10, COUP-TFII inh 50*, SRC1 inh 13, GalR3 antag -2, Gal4-VP16 ctr 0 and COUP-TFII conf 29.
Screening COCCN1CCN(c2cc(-c3ccccc3)nc3cc(-c4cccc(F)c4)nn23)CC1 returned LRH-1 inv ag 23, NCOA2 inhibitor 30, SRC3 inh 2, COUP-TFII inh 47*, SRC1 inh -1, GalR3 antag -5, Gal4-VP16 ctr -6 and COUP-TFII conf -3.
Screening COc1ccccc1NC(=O)C(C)OC(=O)c1cc2ccccc2[nH]1 (stereo not drawn) returned LRH-1 inv ag 30, NCOA2 inhibitor 39, SRC3 inh 0, COUP-TFII inh 38*, SRC1 inh 7, GalR3 antag -4, Gal4-VP16 ctr 1 and COUP-TFII conf 42*.
For CCC[C@H]1[C@@H](OC(=O)NCc2ccc(OC)cc2)CC[C@@]23CCCN2C(=O)CCC[C@@H]13 the results were COUP-TFII inh -11.
For Cc1onc(-c2ccc(Cl)cc2)c1-c1ccn(S(=O)(=O)c2cccc(Cl)c2)n1 the results were NCOA2 inhibitor 7 and COUP-TFII inh 8.
Screening CN(C)c1cc[n+](Cc2c(Cl)cccc2Cl)cc1 returned LRH-1 inv ag 46, NCOA2 inhibitor 0, SRC3 inh 23, COUP-TFII inh 47*, SRC1 inh 6, GalR3 antag -1, Gal4-VP16 ctr 5 and COUP-TFII conf 34.
For CCCCCc1cc(O)c2c(C)cc(=O)oc2c1 the results were LRH-1 inv ag 3, NCOA2 inhibitor 7, SRC3 inh 18, COUP-TFII inh 41*, SRC1 inh -2, GalR3 antag -6, Gal4-VP16 ctr -20 and COUP-TFII conf -3.
O=C(c1ccccc1)C1CCN(c2ncnc3sccc23)CC1 was read as COUP-TFII inh 74*, Gal4-VP16 ctr 6 and COUP-TFII conf 62*.
`COc1ccc(/C(C)=N\NC(=O)C(c2ccncc2)N2CCOCC2)cc1` (stereo not drawn) gave LRH-1 inv ag -3, NCOA2 inhibitor -11, SRC3 inh 4, COUP-TFII inh 17, SRC1 inh -3 and GalR3 antag -2.
CN(C)c1ccc(C=c2c3cc(O)ccc3n3c2cc(-c2ccccc2)[n+]3C)cc1 was read as LRH-1 inv ag 31, NCOA2 inhibitor -14, SRC3 inh 26, COUP-TFII inh 18, SRC1 inh -1 and GalR3 antag -4.
For CC1(C)Oc2cc3oc(-c4cc(O)cc(O)c4)cc3cc2CC1O (stereo not drawn) the results were LRH-1 inv ag 13, NCOA2 inhibitor 7, SRC3 inh 0, COUP-TFII inh 41*, SRC1 inh 13, GalR3 antag 1, Gal4-VP16 ctr -68 and COUP-TFII conf 15.
CCOc1ccc(NC(=O)CN(C)C(=O)CCCOc2ccc(Br)cc2)cc1OCC was read as LRH-1 inv ag 11, NCOA2 inhibitor -1, SRC3 inh 13, COUP-TFII inh 29, SRC1 inh -14 and GalR3 antag 2.
For CCN(CCO)C(=O)c1ccc2nc(Cc3cccc(Cl)c3)oc2c1 the results were LRH-1 inv ag -9, NCOA2 inhibitor -36, SRC3 inh 11, COUP-TFII inh -4, SRC1 inh 2 and GalR3 antag -9.
Screening Cc1nc2ccc(NC(=O)c3ccc(F)cc3F)cc2c(=O)[nH]1 returned NCOA2 inhibitor -6 and COUP-TFII inh -6.
CCn1c(Oc2ccccc2)nc2c1c(=O)n(C)c(=O)n2C was read as LRH-1 inv ag -3, NCOA2 inhibitor 40, SRC3 inh 23, COUP-TFII inh 13, SRC1 inh -10 and GalR3 antag -4.
Screening COC(=O)C1=C(C)N(Cc2ccc(C(F)(F)F)cc2)C(=NCc2ccc(C(F)(F)F)cc2)NC1c1ccccc1C(F)(F)F (stereo not drawn) returned NCOA2 inhibitor -24, COUP-TFII inh -6 and GalR3 antag -1.
CCOC(=O)N1CCN(C(=O)C[C@H]2C[C@@]3(C(=O)OC)C(=C[C@H](COCc4ccccc4)O[C@@H]3C)N(Cc3ccc4c(c3)OCO4)C2=O)CC1 was read as NCOA2 inhibitor -57, COUP-TFII inh 9 and GalR3 antag -5.
Screening CCOCCCNC(=O)C1CCC(CNS(=O)(=O)c2ccc(F)cc2)CC1 (stereo not drawn) returned LRH-1 inv ag 6, NCOA2 inhibitor 25, SRC3 inh 1, COUP-TFII inh -18, SRC1 inh 4 and GalR3 antag 2.
`Cc1ccc(OCC(=O)c2cc(C)n(Cc3cccs3)c2C)c([N+](=O)[O-])n1` gave LRH-1 inv ag 14, NCOA2 inhibitor 66*, SRC3 inh 37, COUP-TFII inh 61*, SRC1 inh 30, GalR3 antag 4, Gal4-VP16 ctr -6 and COUP-TFII conf 15.
For CCCCOCCCNC(=O)C[C@@H]1C(=O)N(Cc2ccc(OC)cc2)/C2=C/CCCCC[C@@]21C(=O)OCC the results were NCOA2 inhibitor -16 and COUP-TFII inh -2.
CCCc1ccc(C(=O)O/N=C(\N)c2ccccn2)cc1 was read as LRH-1 inv ag 45, NCOA2 inhibitor 59*, SRC3 inh 47, COUP-TFII inh 68*, SRC1 inh 55, GalR3 antag -11, Gal4-VP16 ctr -31 and COUP-TFII conf 53*.
COc1ccc(-c2c(C)nc3c(-c4ccc(F)cc4)cnn3c2N)cc1 was read as LRH-1 inv ag -31, NCOA2 inhibitor -31, SRC3 inh -61, COUP-TFII inh -42, SRC1 inh -54 and GalR3 antag 1.
For CC(C)NC(=O)C1(C)CCCCN1Cc1ccc(OCc2ccccc2)cc1 (stereo not drawn) the results were LRH-1 inv ag 29, NCOA2 inhibitor 18, SRC3 inh 13, COUP-TFII inh 41*, SRC1 inh 0, GalR3 antag -7, Gal4-VP16 ctr -17 and COUP-TFII conf 14.
`Cc1cc(C)c(C#N)c(SCc2nnc(-c3ccccc3)o2)n1` gave LRH-1 inv ag 87*, NCOA2 inhibitor 67*, SRC3 inh 79*, COUP-TFII inh 81*, SRC1 inh 80*, GalR3 antag -2, Gal4-VP16 ctr 57* and COUP-TFII conf 92*.
For Cc1nc2sc(C(N)=O)c(N)c2c2c1CCCC2 the results were LRH-1 inv ag 4, NCOA2 inhibitor 39, SRC3 inh 52, COUP-TFII inh 51*, SRC1 inh 42, GalR3 antag -6, Gal4-VP16 ctr 9 and COUP-TFII conf 21.
